Experiment in all cases: NCI-60 one-dose screen, 48 h (100 = growth as untreated, 0 = no growth, -100 = all killed)
Assay [1] relates to T-47D breast. Conditions: 10 µM.
The subject of assay [2] is BT-549 breast. To be noted: 10 µM unless noted.
Assay [3] relates to MDA-MB-435 melanoma. To be noted: 10 µM unless noted.
Assay [4] relates to SW-620 colon. Conditions: 10 µM unless noted.
Assay [5] deals with MCF7 breast. To be noted: 10 µM unless noted.
Assay [6] deals with HCT-116 colon. To be noted: 10 µM unless noted.
The subject of assay [7] is KM12 colon. To be noted: 10 µM unless noted.
Assay [8] has as its system HCC-2998 colon. To be noted: 10 µM unless noted.

About 83,000 compounds went through this panel and 20% of them were active in at least one assay; those are over-represented in the sample as a whole.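 96-well plates, one dose, 48 hours. Percent growth reported; active if below 10.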 Unmarked numbers belong to inactive results. The source made the active and inactive calls.

In the case of `Cc1ccc(N=c2nc3sc4c(C)ccc(C)c4n3c(N)c2C#N)cc1`, the growth was 90.8% in assay [1]; 97.2% in assay [2]; 110% in assay [3]; 105% in assay [4]; 88.3% in assay [5]; 94.4% in assay [6]. Further, the growth in assay [7] is 97.7%.

`O=C(Nc1ccc(Cl)c(Cl)c1)NC(CO)(CO)CO`: the growth in assay [1] is 96%; in assay [2], 93.8%; in assay [3] it was 95.8%; in assay [4], 101%; in assay [5], 97.4%; in assay [6], 101%. The growth was 102% in assay [8] and 97.7% in assay [7].

For the molecule `CCOc1ccc(-c2cnnn2-c2nonc2-n2cccc2)cc1`, the growth in assay [1] is 49%; in assay [2], 41.1%; in assay [3], -31.2% (active); in assay [4], 21.7%; in assay [5], 21.9%; in assay [6], 6.67% (active). Besides, the growth in assay [8] was 0.666% (active); in assay [7], 8.62% (active).

In the case of `O=C(N/N=C/c1ccc(F)cc1)c1[nH]c2ccc(I)cc2c1-c1ccccc1`, the growth was 48.4% in assay [1]; 20.1% in assay [2]; -24% (active) in assay [3]; 33.3% in assay [4]; 14.3% in assay [5]; 14.8% in assay [6]. Also, in assay [7], the growth was 5.42% (active).

Take `Oc1ccc(Cl)cc1CNc1nc2ccccc2[nH]1`: the growth in assay [1] was 96%; in assay [2] it was 58.4%; in assay [3], -67.3% (active); in assay [4] it was -48.6% (active); in assay [5] it was 18%; in assay [6], 12.3%. Besides, the growth in assay [8] is 59.3%; in assay [7] it was 13.2%.

For the molecule `O=C(O)c1ccccc1Oc1cc(-c2ccco2)nc(OCCBr)n1`, the growth in assay [1] is 101%; in assay [2], 92.1%; in assay [3] it was 101%; in assay [4], 105%; in assay [5] it was 101%; in assay [6] it was 96.5%. In addition, the growth in assay [8] is 107%; in assay [7], 95.6%.

For `O=[N+]([O-])c1ccc(C=C2C(Cl)=C(Cl)C(Cl)=C2Cl)cc1`, the growth in assay [1] is 47.8%; in assay [2] it was 97.7%; in assay [3], 76.1%; in assay [4], -59.9% (active); in assay [5], 34.8%; in assay [6], -11% (active). Also, the growth in assay [7] is 73.7%.

In the case of `Cc1nc2cc(Nc3nc(N4CCOCC4)nc(N4CCN(C)CC4)n3)ccc2n1Cc1ccccc1`, the growth was 99.6% in assay [1]; 103% in assay [2]; 100% in assay [3]; 104% in assay [4]; 98.8% in assay [5]; 98.2% in assay [6]. Besides, in assay [7], the growth was 115%.

Regarding `COc1cccc(C2CC(=O)Nc3cc4c(cc32)CCC4)c1OC` (configuration not stated), the growth in assay [1] was 57.1%; in assay [2], 62.3%; in assay [3], -56.5% (active); in assay [4], 29.3%; in assay [5] it was 29.3%; in assay [6], 57.7%. The growth in assay [7] was 28.5%.

As for `Nc1c(Br)cc(Br)cc1-c1n[nH]c(=O)[nH]c1=O`, the growth in assay [1] is 103%; in assay [2], 101%; in assay [3] it was 99.2%; in assay [4], 96.9%; in assay [5] it was 99.8%; in assay [6] it was 107%. The growth is 111% in assay [8] and 99.8% in assay [7].

Turning to `O=C1/C(=C/c2ccc(F)cc2)CN(Cc2cn(CCNc3ccnc4cc(Cl)ccc34)nn2)C/C1=C\c1ccc(F)cc1`, the growth is -31.2% (active) in assay [1]; -91.1% (active) in assay [2]; -86.5% (active) in assay [3]; -70.5% (active) in assay [4]; -79.6% (active) in assay [5]; -84.5% (active) in assay [6]. For the same molecule, the growth in assay [8] is -92.1% (active); in assay [7] it was -71.4% (active).

With `OC[C@@H](O)[C@@H](O)CO`, the growth was 103% in assay [1]; 101% in assay [2]; 100% in assay [3]; 98.4% in assay [4]; 99.9% in assay [5]; 102% in assay [6]. The growth in assay [8] is 102%; in assay [7], 105%.

For `O=c1nc(NO)[nH]c(=O)n1Cc1ccc(F)cc1`, the growth was 97% in assay [1]; 102% in assay [2]; 103% in assay [3]; 101% in assay [4]; 94.3% in assay [5]; 102% in assay [6]. In addition, the growth in assay [7] is 109%.

On to `O=C1/C(=C/c2ccc(Cl)cc2)N=C(c2ccccc2)N1CCc1cccs1`, for which the growth in assay [1] is 97.7%; in assay [2], 59.8%; in assay [3], 53.2%; in assay [4], 51.3%; in assay [5], 15.7%; in assay [6] it was 28.5%. For the same molecule, the growth was 25.4% in assay [8] and 99.2% in assay [7].

Take `CC(C)(C)[Si](C)(C)OC1[C@@H](O[Si](C)(C)C(C)(C)C)[C@@H](CNC(=O)NC(=O)C(F)(F)F)O[C@H]1n1cnc2c(NC(=O)Nc3ccccc3)ncnc21` (some centres not stated): the growth in assay [1] was 85.5%; in assay [2] it was 96%; in assay [3] it was -4.83% (active); in assay [4], 71.2%; in assay [5], 48.3%; in assay [6], 57.2%. Further, the growth in assay [7] was 24%.

On to `O=C(NCc1ccco1)C1CCN(S(=O)(=O)c2ccc(Cl)cc2)CC1`, for which the growth is 78% in assay [1]; 84.4% in assay [2]; -9% (active) in assay [3]; 38.5% in assay [4]; 64.7% in assay [5]; 70.4% in assay [6]. Moreover, the growth in assay [7] is 37.6%.

Turning to `NS(=O)(=O)c1cc(Br)c2c(c1)S(=O)(=O)NCN2`, the growth in assay [1] was 102%; in assay [2], 108%; in assay [3], 105%; in assay [4] it was 109%; in assay [5], 97.4%; in assay [6] it was 108%. Besides, the growth in assay [7] is 96.9%.

(Values after PubChem BioAssay (NCI).)
